# In all, about 48,000 compounds went through this assay and about 13,000 (27%) showed an effect of 50% or more. Some of the results follow.
# Tested on: Wolbachia pipientis
# Assay: Anti-Wolbachia Cell-Based Screen
# Format: functional
# Set-up: scale not given: in the data most compounds retested in dose-response had high values
# Settings: 5 µM
row,Compound,Percent Effect [%]
1,O=C(COCC1CC1)N1CCCC(n2ccnc2)C1 (centres undefined),8.162
2,Fc1cnc(N2CC[C@@H](N3CCOCC3)[C@@H]2Cc2ccccc2)nc1,-1.587
3,OCCN(Cc1cccnc1)c1ncc(Br)cn1,-8.725
4,O=C(NCC1CCOCC1)[C@@H]1CC[C@@H]2[C@@H](CCN2Cc2ccncc2)O1.O=C(O)C(F)(F)F.O=C(O)C(F)(F)F,108.2
5,CCC(=O)NCC(=O)Nc1c(C)cnn1Cc1cc(F)ccc1F,-6.238
6,Cn1ncnc1NS(=O)(=O)c1ccc(F)cc1Cl,-0.8831
7,Cn1cnc2c1C(COCC1CC1)CN(C(=O)c1cscn1)C2.O=C(O)C(F)(F)F (centres undefined),-8.988
8,Cc1ccc(N2CC[C@H]3O[C@@H](C(=O)NCc4ccco4)CC[C@H]32)nn1.O=C(O)C(F)(F)F,17.63
9,CCc1ncnc(N2CCOCC2C2CC2)c1F (centres undefined),106.4
10,O=C(O)C(F)(F)F.O=C([C@@H]1COC[C@H]2CN(C3CCOCC3)C[C@H]21)N1CCCO1,1.407
11,COc1ccc2[nH]cc(CCNC(=O)C3CCCN(C(C)=O)C3)c2c1 (centres undefined),94.67
12,CC1CCC(NS(=O)(=O)CC(=O)Nc2ccc(N3CCCC3)cn2)CC1 (centres undefined),-1.172
13,CCC(NC1Cc2ccccc2C1)c1ccc(S(C)(=O)=O)cc1 (centres undefined),106.7
14,Cc1cc(C)n(-c2cc(N3CCN(C(=O)C(C)(C)C)CC3)nc(C)n2)n1,-2.343
15,Cl.O=C(NC[C@@]1(COc2cnccn2)C[C@@H](O)[C@@H](O)C1)C1CCCC1,-8.405
16,CCn1cc2c(n1)C(COC)CN(c1ccc(C)nn1)C2.O=C(O)C(F)(F)F.O=C(O)C(F)(F)F (centres undefined),2.14
17,CO[C@H]1CC[C@H]2[C@H]1OCCN2C(=O)CC1=CCCCC1,98.05
18,Cc1cccnc1CN(C)C(C(=O)O)c1ccc(C(C)(C)C#N)cc1 (centres undefined),-18.01
19,CC1CCN(CCNC(=O)C2CCN(C(=O)NC(C)C)CC2)CC1,10.9
20,CN(C)C(CNS(=O)(=O)c1cnn(C)c1)c1cccc(F)c1 (centres undefined),6.578
21,CN1CCN(CC2CC2)C(=O)C12CCN(C(=O)CC(F)(F)F)CC2.O=C(O)C(F)(F)F,112.7
22,CC(C1CCN(Cc2cnn(C)c2C2CC2)CC1)N1CCCC1 (centres undefined),22.88
23,CC(C)C(C)(CNC(=O)OC(C)(C)C)NC(=O)c1cnccn1 (centres undefined),1.478
24,Cc1cc(C2CCCN(CCc3ccc4c(c3)CCO4)C2)n[nH]1 (centres undefined),104
